The sample as a whole holds a higher share of hits than the screen did.
mHTT CaM bind: inhibitors of human mutant huntingtin-calmodulin interaction; P42858; AlphaScreen His-mHTT/GST-CaM binding, luminescence; inhibition, % at 15 µM; 190,000 compounds, 3.6% hits
Pf apPOL block: Pf-apPOL DNA polymerase inhibition | Recombinant Pf-apPOL, molecular beacon fluorescence, 1.5 h | inhibition, % at 10 µM | 210,000 compounds, 0.25% hits | AID 1794808
Hits are given with their value; 0 = inactive; - = no result shown. No stated cut-off is given here; in the data, active means inhibition above about 50%; inactive means the rest.

SMILES	mHTT CaM bind	Pf apPOL block
O=C(Nc1ccc(F)c(Cl)c1)N1CCC(n2c(-c3ccco3)nc3cccnc32)C1 (centres undefined)	0	0
NC(=NO)c1ccc(OC(F)(F)F)cc1	-	0
N/C(Cc1ccc([N+](=O)[O-])cc1)=N\OC(=O)N1c2ccccc2Sc2ccccc21	0	0
COc1ccc(CNc2ccc3cn[nH]c3c2)cc1Br	71	0
Cc1ccc(NS(=O)(=O)c2ccccc2[N+](=O)[O-])cc1C	0	50.7
CC(=O)COc1ccc2c(c1C)OC(=Cc1ccco1)C2=O	0	0
Oc1oc(-c2ccc(Br)cc2)nc1C=Nc1ccccc1	0	0
NC(=NO)c1ccc(C2OCCO2)cc1	-	0
CCN1CCn2cc(C(=O)N3CCN(c4cc(C)ccc4C)CC3)nc2C1	0	0
O=C(Cc1ccccc1F)N1CCC(COc2ccccc2C(=O)N2CCOCC2)CC1	0	0
O=C1CCCC2=C1C(c1cccc(Cl)c1)C1C(=O)c3ccccc3C1=N2 (centres undefined)	0	0
O=S(=O)(c1ccccc1)N1CCN(S(=O)(=O)c2ccccc2)C1	0	0
Cc1ccc(NC(=O)CCN2CCN(C/C=C/c3ccccc3)CC2)cc1	0	0
COc1ccc(CCNC(=O)NN=c2cc(C)c3cc4c(cc3o2)OC2(CCCCC2)CC4)cc1	0	0
CCc1nc(N2CCCC2=O)sc1C(=O)N1CCN(c2cc(C)ccc2C)CC1	95.4	0
O=C(Cc1ccccc1)NC(c1ccccc1)c1ccc2cccnc2c1O (centres undefined)	100.0	0
CCN(CC)S(=O)(=O)N1CCC(C(=O)NC2CCCc3ccccc32)CC1 (centres undefined)	0	0
O=C1C(=O)N(Cc2cccc(Cl)c2)c2ccccc21	93.0	0
CC(C)(C)C1=CC(CO)CC(CO)C1 (centres undefined)	0	0
O=C1CC(C(=O)N2CCN(C3CCCCC3)CC2)CN1CCc1ccccc1 (centres undefined)	0	0
Cc1sc2ccn(C)c(=O)c2c1C(=O)N1CCCCC1	0	0
O=[N+]([O-])c1ccccc1S(=O)(=O)Nc1ccc(Cl)c(Cl)c1	0	0
CC1C(=O)N(Cc2cn(CCC3OCCCO3)nn2)CCS(=O)(=O)N1Cc1ccc(-c2cccc(N(C)C)c2)cc1 (centres undefined)	0	0
O=C(c1ccc(F)c(F)c1)N1CCC(n2c(-c3ccco3)nc3cccnc32)C1 (centres undefined)	71	0
COc1ccc(CCNC(=O)C2CCN(c3cc(-n4ccnc4)ncn3)CC2)cc1OC	0	0
SMILES	mHTT CaM bind	Pf apPOL block
COCc1nc2c(N)cccn2n1	0	0
Cc1cccc(C2=NN(c3ccc(Br)cc3)[C@@H](C(=O)N3CCOC3=O)[C@@H]2c2ccc(F)cc2)c1	76.2	0
O=C(/C=C/c1ccc(-c2ccc(F)cc2)o1)c1cccs1	91	0
Cc1ccc(-c2csc(/C(C#N)=C/c3cccc(O)c3)n2)cc1	97	0
O=S(=O)(c1ccccc1C(F)(F)F)N1CCN(c2ccc(N3CCCC3)nn2)CC1	0	0
CCOc1ccccc1NC(=O)c1cc(S(=O)(=O)NC(CC)Cc2ccccc2)ccc1F (centres undefined)	0	0
CC1(C)CC(=O)C2=C(C1)Nc1ccccc1NC2c1ccc(-c2ccc([N+](=O)[O-])cc2)o1 (centres undefined)	73	0
Cc1cc(N2Cc3ccccc3C2)ccc1C=O	82	0
CC(=O)NCc1csc(C2CCN(C(=O)COc3ccccc3)CC2)n1	0	0
COc1ccc(OC)c(C=C2SC(=S)N(C(C)C(=O)O)C2=O)c1 (centres undefined)	0	0
COc1cccc(C2CC(=O)Nc3n[nH]c(-c4ccc(Cl)cc4)c32)c1 (centres undefined)	0	0
CCOc1nc(OCC)nc(N2CCN(c3ccc(OC)cc3)CC2)n1	0	0
COc1ccc(NC(=O)N2CCC3(CC2)NC(=O)c2ccc(Cl)cc2N3C)cc1OC	0	0
O=C(Nc1ccccc1)N1CCC(n2c(-c3ccco3)nc3cccnc32)C1 (centres undefined)	0	0
COc1ccc(-c2noc(C3CCN(CC(=O)Nc4ccccc4C)CC3)n2)cc1	66.0	0
CCC(=O)NC(c1ccccc1OC)c1ccc2cccnc2c1O (centres undefined)	100.0	0

Compound activity as filed in PubChem.
